Dicer inh = inhibitors of Dicer pre-microRNA processing, primary screen, biochemical, cat-ELCCA, chemiluminescence; Endoribonuclease Dicer (Homo sapiens), Q9UPY3; cat-ELCCA pre-miR-21 Dicer processing; active compounds read high; z-score at 25 µM; actives 6% (n = 47,000); AID 1347074, 2019; in the data active = z-score above about 3, passing the limit was not always enough;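 note: plate controls were vehicle for no effect and no enzyme for full effect; higher signal means more uncleaved substrate so more Dicer inhibition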
* hit, by the source's call. This excerpt belongs to a sample that is enriched for hits.

For Nc1cccc(-c2csc(N)n2)c1 the results were Dicer inh -1.3.
Cn1nc(C(F)(F)F)cc1OS(=O)(=O)c1ccc(Cl)cc1Cl was read as Dicer inh -0.08.
Cc1ccc(S(=O)(=O)NC2=NCN(Cc3cccnc3)CN2)cc1 was read as Dicer inh 4.5*.
For COc1ccc(-c2nc(C#N)c(N3CCN(C)CC3)o2)cc1 the results were Dicer inh 0.9.
For Cc1cc(Br)c(-n2cccc2)c(Br)c1Cl the results were Dicer inh -1.1.
Screening CCOC(=O)c1ccc(N2CCCCC2)c(NC(=O)c2sc3ccccc3c2Cl)c1 returned Dicer inh -1.2.
`Cc1ccccc1C1CC(=O)c2c(ccc3ccccc23)N1` (stereo not drawn) gave Dicer inh 2.
Nc1cccc(-c2cc(C(=O)O)c3ccccc3n2)c1 was read as Dicer inh -0.8.
For CCCc1nnc2c3c4c(sc3ncn12)CC(C)CC4 (stereo not drawn) the results were Dicer inh 4.8*.
`Clc1cccc(N=CNc2cccc(Cl)c2Cl)c1Cl` gave Dicer inh 0.58.
`CC1(C)CC(=O)C2=C(C1)Nc1ncnn1C2c1ccccc1` (stereo not drawn) gave Dicer inh 1.9.
For O=C(O)c1ccccc1CS(=O)c1ccccc1 (stereo not drawn) the results were Dicer inh 0.3.
`O=C1CC(NC2CCN(c3ncc(C(F)(F)F)cc3Cl)CC2)C(=O)N1c1ccc(F)cc1` (stereo not drawn) gave Dicer inh -1.4.
COc1ccc(N2C(=O)CC(N3CCN(CCO)CC3)C2=O)cc1 (stereo not drawn) was read as Dicer inh -1.
CC1CN(Cc2c(O)ccc3c(=O)c(-c4ccccc4)coc23)CC(C)O1 (stereo not drawn) was read as Dicer inh 27.
For CCOC(=O)CSC(=S)NCc1ccccc1 the results were Dicer inh -1.5.
COc1ccc(C2CC(=O)C3=C(C2)NC(C)=C(C(=O)OCC(C)C)C3c2ccc(O)c(OC)c2)cc1 (stereo not drawn) was read as Dicer inh 1.7.
Cc1ccccc1-n1cc(-c2ccc(Br)cc2)[nH]c1=S was read as Dicer inh 0.87.
For CC1CN(c2ccc(Cl)cc2)c2nc3c(c(=O)n(CC(=O)O)c(=O)n3C)n2C1 (stereo not drawn) the results were Dicer inh -0.03.
Screening CN1CCC2(N3CCOCC3)C(C1)N=NN2c1cc(C(F)(F)F)cc(C(F)(F)F)c1 (stereo not drawn) returned Dicer inh 0.39.
For CCc1ccc(Cc2cn3cc(-c4ccccc4)nc3s2)cc1 the results were Dicer inh -0.59.
For CC(C)c1ccc(OCc2nc(-c3ccccc3)no2)cc1 the results were Dicer inh 1.
Screening O=C(NC(=S)NCc1ccncc1)c1ccccc1 returned Dicer inh 3.4*.
For CC1(C)CC(=O)C=C(SCCS(=O)(=O)c2ccc(Cl)cc2)S1 the results were Dicer inh 1.1.
For O=C(Nc1ccc(OCc2ccccc2)cc1)N1CCCc2ccccc21 the results were Dicer inh 2.1.
`Oc1ccccc1N=Nc1c(O)ccc2ccccc12` gave Dicer inh 10.
COc1ccc(O)c(C2=NN3C(C2)c2ccccc2OC3c2ccccc2F)c1 (stereo not drawn) was read as Dicer inh 6.9*.
Screening COC(=O)CSC1CS(=O)(=O)c2cc([N+](=O)[O-])ccc21 (stereo not drawn) returned Dicer inh -1.1.
`C=CC(=C)CC(NC)c1ccccc1` (stereo not drawn) gave Dicer inh 1.5.
For Cc1cc(C)nc(NC(=O)CN2C(=O)C3CCCCC3C2=O)n1 (stereo not drawn) the results were Dicer inh 1.6.
S=C(Nc1ccccn1)Nc1ccc(Cl)cc1Cl was read as Dicer inh -0.33.
`Fc1ccccc1CN1CCN(C2CCCC2)CC1` gave Dicer inh 5.3*.
C=C(C)Cn1c(-c2ccco2)nc2ccccc21 was read as Dicer inh -0.77.
For COc1ccc2ncc(-c3ccc(Cl)c(C)c3)nc2c1 the results were Dicer inh -0.59.
Cc1cc(=S)nc(-c2ccccn2)[nH]1 was read as Dicer inh 6.9*.
CC1c2ccsc2CCN1S(C)(=O)=O (stereo not drawn) was read as Dicer inh -0.25.
`CC(C)n1c2ccccc2c2ccccc21` gave Dicer inh 0.68.
c1ccc(CNc2ncnc3sc4c(c23)CCCC4)cc1 was read as Dicer inh -0.56.
CCOC(=O)c1c(NC(=O)Nc2cc(OC)ccc2Cl)sc2c1CCN(C)C2 was read as Dicer inh 3.4*.
For COc1ccc(N2CC(O)=C(c3nc4ccccc4c(=O)[nH]3)C2=N)cc1Cl the results were Dicer inh 0.29.
CC(C)c1nn2c(=O)c(NC(=O)c3ccccc3)cnc2s1 was read as Dicer inh -1.1.
Screening CCOC(=O)N1CCC(N/C=C(\C#N)S(=O)(=O)c2cccnc2)CC1 returned Dicer inh -1.7.
CCOC(=O)c1cnc(SCc2ccc(C)cc2)nc1C(F)(F)F was read as Dicer inh 0.11.
`COc1cccc(/C=N/NC(=O)CN2C(=O)CSc3ccccc32)c1` gave Dicer inh 3.2*.
`COc1ccccc1N1CC(C)(C)C(=O)NC1=S` gave Dicer inh 6.2*.
Screening O=S(=O)(Nc1ccccc1N1CCOCC1)c1ccc2c(c1)OCC2 returned Dicer inh 7.6.
For C=CCn1c2ccccc2c2nnc(SCC(=O)Nc3cc(C)on3)nc21 the results were Dicer inh 0.28.
For O=C(O)c1cc2c(ccc3ccccc32)o1 the results were Dicer inh 1.
Screening CCC(C)C(C(=O)O)N1C(=O)NC2NC(=O)NC21 (stereo not drawn) returned Dicer inh 1.2.
For COC(=O)c1ccccc1NC(=S)N(C)N the results were Dicer inh 1.5.
Screening Nc1ccc(Cl)c(-c2nc3ccccc3[nH]2)c1 returned Dicer inh 0.01.
NC(=O)c1cccc2cccc(I)c12 was read as Dicer inh -0.25.
`COC(=O)c1ccccc1N1CC(C(=O)O)CC1=O` (stereo not drawn) gave Dicer inh 2.3.
Screening CCCCN1C(=O)C(O)(CC(=O)c2ccc(C)s2)c2cc(Br)ccc21 (stereo not drawn) returned Dicer inh 2.3.
Screening Clc1ccc(C2=NN3COc4ccccc4C3C2)cc1 (stereo not drawn) returned Dicer inh 2.1.
`CN(C(=O)CN1CCOCC1)n1cnc2ccsc2c1=O` gave Dicer inh 0.08.
`COC(=O)c1cc(NS(=O)(=O)c2ccc(F)cc2)cc(C(=O)OC)c1` gave Dicer inh -0.05.
Screening NC(=O)Cn1c(CSc2nc3ccccc3n2Cc2ccccc2)nc2ccccc21 returned Dicer inh 4.2*.
For CN(C)c1ccc(C2CC(=O)C3=C(C2)Nc2ccccc2NC3c2ccccc2)cc1 (stereo not drawn) the results were Dicer inh 4.8*.
`O=C(c1ccccc1Br)N(Cc1cccs1)C1CCS(=O)(=O)C1` (stereo not drawn) gave Dicer inh 3.9*.
O=C(Oc1ccc(-c2cnc3ccccc3n2)cc1)c1ccccc1 was read as Dicer inh -0.12.
`Cc1nn(-c2ccccc2)nc1C(=O)Nc1nnc(Sc2ccnc3cc(Cl)ccc23)s1` gave Dicer inh -0.35.
Screening N#Cc1ccc(-c2cn3cccnc3n2)cc1 returned Dicer inh -3.

Bioassay records: PubChem, Center for Chemical Genomics, University of Michigan
